Only some compounds are listed: those with a hit (about 21% of all), similar ones and a draw of the others.
Gal4-VP16 FLuc = counter-screen for ROR gamma inhibitors: Gal4-VP16 reporter | Drosophila S2 Gal4-VP16 UAS-luciferase, luminescence, 20 h | Potency, µM (series often up to 53.6 µM), most hits filed as inhibitors | hit rate 3.5% among 310,000 | AID 2546;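 note: Gal4-VP16 expression switched on by copper sulfate through the metallothionein promoter; nearly all actives have a fitted effect of over 50% in size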
ELG1 repair inh = ELG1-dependent DNA repair inhibition. hit rate 2.3% among 330,000. Potency, µM (highest dose often 46.1 µM), usual class: inhibitors. AID 504467. HEK293T ELG1-luciferase reporter, luminescence, 16 h; DNA damage induced by 5-fluorouridine; note: nearly all actives have a fitted effect of over 55% in size
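In this reporter screen, reduction of luminescence relative to DMSO vehicle indicated activity. Compounds and 5-fluorouridine were added together to 2,000 cells per well, incubated for 16 hr at 37 °C, then developed with ONE-Glo.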
TDP1 cell noCPT = qHTS for Inhibitors of human tyrosyl-DNA phosphodiesterase 1 (TDP1): qHTS in cells in absence of CPT | DT40 Tdp1-/- hTDP1 cells, no CPT, ATP luminescence, 48 h | hit rate 15% among 420,000 | Potency, µM (titrated, usually from 46.2 µM), actives largely listed as inhibitors; note: nearly all actives have a fitted effect of over 55% in size
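Camptothecin absent (DMSO only). Human TDP1-complemented DT40 knockout cells, 400 cells/well, 37 °C for minimum 48 hr; ATP measured via CellTiter-Glo, 30 min dark incubation, luminescence.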
IL-1B inflam inh = inflammasome signaling inhibition, IL-1 beta readout; THP-1 LPS/ATP IL-1B secretion, AlphaLISA, 16 h; active compounds read low; activity change, % at 57.5 µM; hit rate 4.7% among 360,000; in the data active = activity change below about -50%; inconclusive = mostly about -30% to -49%
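THP-1 cells pretreated 1 hr with compounds (up to 57.5 uM final), then stimulated with LPS (250 ng/mL final) plus ATP (1.25 mM final); secreted IL-1B measured by AlphaLISA after 16 hr, decreased signal indicating inhibition.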
DT40 TDP1 CPT = growth inhibition of DT40 Tdp1-/-;hTDP1 cells with camptothecin (screen for TDP1 inhibitors); chicken DT40 Tdp1-/-;hTDP1 cells + 20 nM CPT, ATP luminescence, 48 h; Potency, µM (doses to about 46.2 µM), actives largely listed as inhibitors; hit rate 12% among 420,000; AID 686979; note: nearly all actives have a fitted effect of over 55% in size
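Cell growth measured by CellTiter-Glo luminescence after a minimum 48 h, 37 C compound exposure with 20 nM CPT in Tdp1-knockout DT40 cells stably expressing hTDP1, seeded 400/well; qHTS titration format.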
RORgamma inh = ROR gamma (mouse) transcription inhibition | P51450 | Drosophila S2 Gal4-RORgamma UAS-luciferase reporter, 20 h | Potency, µM (highest dose often 53.6 µM), hits mostly inhibitors | hit rate 5.4% among 310,000 | AID 2551; note: nearly all actives have a fitted effect of over 60% in size
Target sequence (P51450 whole entry, looked up, the tested form may be a part): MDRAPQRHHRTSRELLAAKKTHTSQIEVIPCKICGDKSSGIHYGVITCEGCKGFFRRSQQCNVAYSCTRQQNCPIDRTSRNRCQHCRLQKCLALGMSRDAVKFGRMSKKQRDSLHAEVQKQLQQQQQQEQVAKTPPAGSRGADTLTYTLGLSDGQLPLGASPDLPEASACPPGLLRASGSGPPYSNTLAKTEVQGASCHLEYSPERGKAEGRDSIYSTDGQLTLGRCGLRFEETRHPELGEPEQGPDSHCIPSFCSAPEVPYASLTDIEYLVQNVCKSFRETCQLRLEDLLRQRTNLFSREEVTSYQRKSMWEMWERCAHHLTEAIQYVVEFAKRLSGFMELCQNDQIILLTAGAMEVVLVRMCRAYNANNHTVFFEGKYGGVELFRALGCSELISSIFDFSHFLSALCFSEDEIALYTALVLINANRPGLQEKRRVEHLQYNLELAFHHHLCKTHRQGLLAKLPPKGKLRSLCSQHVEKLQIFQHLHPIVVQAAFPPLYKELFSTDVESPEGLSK
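Stable Schneider cell line, Gal4 DNA-binding domain fused to ROR gamma, UAS-luciferase. Cmpd 1 hr RT → CuSO4 700 uM final → 20 hr RT → luciferase reagent 10 min → luminescence.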
A number is an active result; . = inactive; ? = inconclusive; / = no result shown; [ ] = another dose, or the depositor's remark. Unless noted, calls come from the whole dose curve; as a rule, active = well fitted curve in the direction sought with a large enough effect; inconclusive = small, poorly fitted or top-dose-only effect, or another doubt; inactive = no such curve, though single readings can be large; an effect the other way counts as inactive or inconclusive.

SMILES | Gal4-VP16 FLuc | ELG1 repair inh | TDP1 cell noCPT | IL-1B inflam inh | DT40 TDP1 CPT | RORgamma inh
CCOC(=O)c1c(NC(=O)COc2ccccc2C#N)sc2c1CC(C)(C)NC2(C)C | ? | ? | 5.8µM | . | 5.2µM | ?
C[N+]1(CC(=O)c2ccc(I)cc2)CCOCC1 | / | / | . | / | . | /
ClCc1csc(-c2ccc(Cl)cc2)n1 | . | . | 15µM | ? | 13µM | .
CC1CCCN(Cc2nc3c(c(=O)n(C)c(=O)n3C)n2Cc2ccc(Cl)cc2Cl)C1 (stereo not drawn) | / | / | . | / | . | /
COc1ccc(-c2cnnn2-c2ccc(NC(=O)c3ccccc3OC)cc2)cc1 | / | / | ? | / | 20.6µM | /
Cc1ccc(CSc2nc3ccc(NC(=O)C(C)C)cc3s2)cc1 | / | / | ? | / | . | /
CCCCOC(=O)CSc1n[nH]c(=O)[nH]c1=O | . | . | . | . | . | .
CCc1ccc(-n2c(N3CCN(c4ccc(F)cc4)CC3)nc3ccccc3c2=O)cc1 | / | / | 12µM | / | 23µM | /
Cc1ccc(OCC(=O)Nc2ccc(N3CCN(C(=O)c4ccco4)CC3)cc2)cc1C | . | ? | ? | -82 | ? | .
CC(C)(C)OC(=O)NNC(=S)NCc1ccc(Cl)cc1 | ? | . | ? | . | . | 14µM
NC(=O)C1CCN(C(=O)CCC(=O)c2cccs2)CC1 | / | ? | . | . | . | /
O=C(Nc1cc(NC(=O)c2ccccc2F)ccc1Cl)c1ccccc1 | . | . | ? | . | ? | .
CCOC(=O)c1c(C)[nH]c(C(=O)OCC(=O)Nc2cc(C)nn2-c2ccccc2)c1C | / | ? | 18µM | . | ? | /
COc1ccc(-c2csc(NC(=O)c3ccco3)n2)cc1 | . | ? | . | . | . | ?
Cc1cccc(-c2cc(NC(=O)C(C)(C)C)n(-c3ccccc3)n2)c1 | / | / | ? | / | . | /
O=C(c1cnc(N2CCN(c3ccccn3)CC2)c2ccccc12)N1CCN(c2cccc(Cl)c2)CC1 | 1.58µM | 4.61µM | 11.6µM | -60.0 | 13µM | ?
Cc1ccc(CCCOC(=O)CN2CCCCC2)cc1 | . | . | . | . | . | .
CCOC(=O)[C@]12CCC=C1N(Cc1ccccc1)C(=O)[C@H](CC(=O)N1CCN(C(=O)c3ccco3)CC1)C2 | / | / | . | . | . | /
c1ccc(-c2nc(-c3ccccn3)nc(-c3ccccn3)n2)nc1 | . | ? | 15µM | . | ? | .
CCOCCn1c(=NC(=O)CSCC(=O)Nc2cc(C)on2)sc2cc(OC)ccc21 | . | 15µM | . | . | . | .
COc1cc(NC(=O)c2ccccc2)ccc1NC(=O)c1cc2ccccc2o1 | . | ? | ? | . | ? | .
COc1cc(C(=O)NCC(=O)OC(C)C(=O)Nc2ncc(Cl)cc2Cl)cc(OC)c1OC (stereo not drawn) | . | . | . | . | . | .
O=C(NCCc1ccccc1)C(=O)NCC(c1cccs1)S(=O)(=O)c1cccs1 (stereo not drawn) | / | / | ? | / | 16.4µM | /
CCc1noc(C)c1C(=O)N1CCN(S(=O)(=O)c2c(C)cc(C)cc2C)CC1 | / | . | . | . | ? | /
O=C(Nc1nccs1)c1cc2sccc2n1Cc1ccc(F)cc1 | . | ? | . | . | ? | .
SMILES | Gal4-VP16 FLuc | ELG1 repair inh | TDP1 cell noCPT | IL-1B inflam inh | DT40 TDP1 CPT | RORgamma inh
CC(C)(C)OC(=O)N1CCN(C(=O)c2[nH]cnc2C(=O)N[C@@H](Cc2ccccc2)C(=O)OCc2ccccc2)CC1 | ? | . | ? | -64.5 | ? | 11.2µM
Cc1ccccc1C(=O)OCc1cc(=O)n2nc(-c3cccs3)sc2n1 | / | / | . | / | . | /
CN(C)c1ccnc2sc(C(=O)c3ccc(Br)cc3)c(N)c12 | . | ? | . | ? | . | .
COc1ccc(-c2cc(C(=O)Oc3ccc(Br)cc3)c3ccccc3n2)cc1 | / | / | . | / | . | /
COC(=O)[C@@]12C[C@@H](CC(=O)NCc3cccs3)C(=O)N(Cc3cccc4ccccc34)C1=CCC(C)(C)C2 | / | / | ? | . | ? | /
Nc1ccc(S(=O)(=O)Nc2ccccn2)cc1 | . | . | . | . | . | .
O=C(/C=C/c1ccccc1)Nc1cccc(C(=O)NCCCCc2ccccc2)c1 | / | / | 18.4µM | . | ? | /
O=C(NCCCN1CCOCC1)c1cc(-c2cccc(Br)c2)nc2ccccc12 | . | . | ? | -64 | ? | .
COc1ccccc1CNC(=O)c1ccc2nc3[nH]c4ccccc4c3nc2c1 | ? | ? | 8.2µM | -53 | ? | .
Cc1ccc(NC(=S)NNC(=S)NC2CCCCC2)cc1 | ? | . | ? | . | ? | 16µM
O=C(O)c1cc(NC(=O)c2ccc(Cl)c([N+](=O)[O-])c2)cc(C(=O)O)c1 | . | . | . | . | . | .
CC(=O)OC1CC[C@]2(C)C(=CCC3C4CCC(C(C)CCCC(C)C)[C@]4(C)CCC32)C1 (stereo partly drawn) | . | / | . | / | . | .
CN(C)c1ccc(C=Nc2ccc(/C=C3\C=Cc4ccccc43)cc2)cc1 | / | / | ? | / | . | /
Cc1nc(NC(=O)c2ccccc2)sc1Cc1ccc2c(c1)OCO2 | ? | . | ? | . | ? | 12.6µM
CC(=O)/C(N=Nc1cccc(C(F)(F)F)c1)=C(\C)O | . | . | . | . | . | .
COC(=O)COc1ccc(S(=O)(=O)NCc2cccnc2)cc1C | . | . | . | . | . | .
COc1ccc(OC)c(N/C(=N\c2nc(C)cc(C)n2)NC(=O)c2ccco2)c1 | . | . | / | / | / | .
CCCn1c(SCC(=O)NC2CCC(C)CC2)n[nH]c1=O (stereo not drawn) | / | . | . | . | . | /
Cc1ccc(Nc2nc(Cl)c(C=O)s2)cc1Cl | . | . | ? | -102 | ? | ?
O=C(N/N=C/c1ccc(O)cc1)c1cc(-c2ccccc2)nc2ccccc12 | . | . | ? | . | ? | .
CCOC(=O)c1c(-c2ccccc2)oc2ccc(NS(=O)(=O)c3cc(C)c(C)cc3C)cc12 | / | / | 10µM | / | 18µM | /
Cn1c(NCc2ccccc2F)nc2cc(-c3cccc(C(F)(F)F)c3)sc2c1=O | / | / | 14.6µM | . | 13µM | /
O=C(CNc1cccc(C(F)(F)F)c1)Nc1cccc(S(=O)(=O)N2CCCC2)c1 | / | ? | . | ? | 13µM | /
CCO[C@@H]1OC(C(=O)NC2CC2)=C[C@H](C2CCCCC2)[C@H]1CCCO | / | / | ? | . | ? | /
CC(=O)Nc1cccc(-c2nc3ccccc3o2)c1 | . | . | ? | . | . | .
COc1ccc(CCN(/C=C2\Sc3ccccc3C2=O)C(C)=O)cc1OC | . | ? | . | . | . | .
COc1ccc(OC)c(S(=O)(=O)NCC(=O)NC2CCCc3ccccc32)c1 (stereo not drawn) | / | . | . | . | . | /

Source: PubChem BioAssay (National Center for Advancing Translational Sciences (NCATS))
